± gives the standard deviation of the averaged measurements. Whole data set: some 25,000 sequences, median “ln(normalized median fluorescence intensity)” near 8.6, cut for the highest 2% near 10. For the sample, the highest values were picked, then their nearest neighbours and some sequences at random.
test system: PfAP2-EXP AP2 domain (GST-tagged); assay: gcPBM binding intensity (ln(normalized median fluorescence intensity)); higher = stronger DNA binding
Method in brief: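 For binding intensity, the highest Masliner-normalised natural-log median intensity across replicate spots of either probe orientation was taken. Protein bound to the array was stained with Alexa488 anti-GST antibody and scanned at 488 nm. The protein, GST-tagged P. falciparum DNA-binding domains from E. coli at about 25 μg on average, had been applied for 1 h to an Agilent 4 × 180k array of primer-extended double-stranded 36-bp intergenic genomic probes and negative controls.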

Sequence	gcPBM binding intensity (ln)
ATAATATCATAATATTGTACATATTTTATTTTAAAT [XGTACX_site1115]	8.36 ± 0.29
ATATATATATATAATACACACTAAAGTAACATAATA [CACACA_site5580]	9.74 ± 0.11
ATTTAAAATGGTTATACACACATAAAAGGGGAAATG [CACACA_site2649]	8.95 ± 0.57
TTATGTTCTTTAAAACCACACACCCCCCAACCCCCC [CACACA_site8742]	10.9 ± 0.29
CATTATATGATTTATGTGCACATTCATTTATTTTAA	8.83 ± 0.099
TGTAGATAAAATAAACGTACGTATTGATTTTTTTCA [XGTACX_site1610]	8.26 ± 0.41
TCCTTTTTTTTTTATGCACACACAATTATACATTCC [CACACA_site9287]	9.06 ± 0.4
CCTTGCCCCAGGAGTTCACACACATAATAGATTGTC [CACACA_site8138]	8.82 ± 0.64
AAAGTAAAAGAAAGCACACACACATGGATTTATGTA [CACACA_site5997]	8.53 ± 0.49
TACATTCTAATAATTGCACACTGGTTATTAAAAGGA [CACACA_site1614]	8.4 ± 0.29
AATATATGTTAAAATGGTACACAATTATTATATATT [XGTACX_site6407]	8.46 ± 0.4
ATAATGTTTTATAATACACACATTATGTATATAAAT [CACACA_site4077]	8.36 ± 0.38
ATTTTTTTTATTTTTTCAATATATATATATATATAT [CACACA_negctrl_site1444]	10.2 ± 0.19
TTATATTTTTACAAGAGTACATATATATATATATAT [XGTACX_site5383]	10.2 ± 0.31
GATCTATATATCATTACACACTTGAATTACTTAAAA [CACACA_site21]	8.49 ± 0.36
TACATGCATTTCTCATGTACATAATTTTCCCATATT [XGTACX_site5158]	8.81 ± 0.4
TACATTGTATACATATGTACACATATATATATATAT [XGTACX_site6174]	10.1 ± 0.4
TACATATATATATACACACATACATATATATACGCA [CACACA_site792]	8.45 ± 0.34
ATTATATAGAATTGTACATGCGAATTGTATAACGAT [TGCATGCA_site125]	9.31 ± 0.57
TTGCATTGATCAAACATACACACATGGTTAATAAAA [CACACA_site2084]	8.64 ± 0.47
TAAAAATTAAAGTGTACACATATATATATATATATA [CACACA_site4781]	10.2 ± 0.38
AAGTACCATATAGGCACACATATATATATATATATA [CACACA_site3282]	10.2 ± 0.34
ATTGTGTTAATAAAATGTACATTTTCTCTACTTTAA [XGTACX_site1199]	8.8 ± 0.35

Sequence	gcPBM binding intensity (ln)
AAAGAAAGTACCTTCACACATATAAGAATATAATAT [CACACA_site5214]	8.6 ± 0.52
TTATACAACAAGAAAATTATAAAATGTAACATATAT [GTGCAC_negctrl_site406]	8.53 ± 0.42
TCTGTAAAGTAATGGACACACAATATATCCATTTAT [CACACA_site1536]	8.35 ± 0.35
AAATAATATATGAATGCACACAGTAAAAATTAAAGA [CACACA_site2252]	8.94 ± 0.35
CATAGATACATACACGCACACACATATATATATATA [CACACA_site13]	9.97 ± 0.36
GAGGTCTTTTTTAATGTGCACATATATATATATATA	10.3 ± 0.25
ATATATATATATATATGTACATACAATTATATTCTC [XGTACX_site1133]	10.2 ± 0.29
CTTAATATTCTTTAAAGTACACAAAATAAGAATATA [XGTACX_site5489]	8.87 ± 0.59
CATATACACCAACACACACACACACCCACAAAAAAA [CACACA_site496]	8.53 ± 0.4
TAAAAATATAGGTATACACACATATAAATATAAATA [CACACA_site7785]	8.54 ± 0.4
TATATATATATATATACACACATATATATATTTTTC [CACACA_site3983]	10.2 ± 0.26
TAAATATGTATAAATTGTACAAAATATATGAATAGT [XGTACX_site5659]	8.94 ± 0.29
ATATATATTTATATATGTACATATTTTTGTGTATTT [XGTACX_site1183]	8.55 ± 0.43
AAAAATATAATATAATGTACACAAAAAAAAAAAATC [XGTACX_site1427]	8.73 ± 0.49
TAATTATATGTATACACACACATACATTTACATAAC [CACACA_site3238]	8.66 ± 0.52
AAAAAAGATAATTATGCACACACACCCACCCACCCA [CACACA_site8825]	9.57 ± 0.41
TATATATATATATAGGTGCAATATTGAAAAAATATC [GTGCAC_site9535]	10.3 ± 0.21
TTATTCTAAAAATATACACACAACAACAAACAAACA [CACACA_site1543]	9.04 ± 0.39
TATTCCCCCCAACACACACACACACCGACATACCAC [CACACA_site8723]	10.2 ± 0.23
GTTAGCTCGTTCGGAGCACACACATATATATATATA [CACACA_site8595]	10.1 ± 0.45
ATTTTATTTATATACACACACATATATATATTATAT [CACACA_site822]	8.77 ± 0.44
TCTGGATTGGATTACAAGAAAATAAAATATAAAATA [CACACA_negctrl_site122]	8.38 ± 0.4
TATATGACAAGATAAAGTACAAATTTGTATATATAT [XGTACX_site3027]	8.97 ± 0.25

Sequence	gcPBM binding intensity (ln)
ATATATATATATAAATGTACAGATATATTTTTTATT [XGTACX_site5445]	10.21 ± 0.078
TTTTGTTTGTTCGTGACTACATTATGTTGTAAATAC [CACACA_negctrl_site604]	8.78 ± 0.38
TATAATCATAAATACACACACATATATATATATATA [CACACA_site5224]	10.2 ± 0.42
CATATAAAAGGACACACACACACATATATATATATA [CACACA_site4674]	10 ± 0.43
AAAAAAACACACACATATATATATATATATATATAT [GTGCAC_negctrl_site498]	10.2 ± 0.41
TTTATACTTTCAAAATGTACATATATATATATATAT [XGTACX_site6241]	10.2 ± 0.24
AATTTTAATTATATCACACATAATATATACCAAAAA [CACACA_site6011]	8.51 ± 0.38
TTGTATCCTTAATGCATGCACCAAATAACAAAAGTA	10.2 ± 0.38
ATGTATGTGTATATATGTACATAATATATATCTTTT [XGTACX_site8666]	8.65 ± 0.32
ATATATATATATATATGTACATACTATACAATAATT [XGTACX_site3546]	10.4 ± 0.29
CTTAAGTAAAATTAAAGTACATGGACAAAAAATATA [XGTACX_site7900]	8.87 ± 0.28
GTAGTAATAAATCTAGTGCATTATATATAACAAAAA [GTGCAC_site9803]	8.81 ± 0.3
AAAGTGGCCATATATTTTTTTTTTTTTTTCCTTATT [CACACA_negctrl_site485]	8.11 ± 0.53
TTAAAAAAATAATTAACACACACATGTATATCTATA [CACACA_site9026]	8.21 ± 0.42
AAAAAAAATATAATATGTACATATCTATATATCAAC [XGTACX_site4881]	8.55 ± 0.38
TAAAAAAAAATAAAAAGTACATATATATATATATAT [XGTACX_site1155]	10.3 ± 0.46
AAAAGCACAAAAAATACACACACAAAAAATAAAAAA [CACACA_site8545]	8.5 ± 0.57
AGGTACTTTTTTAAAACACACATATAATAAATACAC [CACACA_site4730]	8.84 ± 0.28
ATCAAAAATGTTATATATATATATATATATATATAT [TGCATGCA_negctrl_site71]	10.2 ± 0.45
AATAAATGGAATGTCACACATATATATATATATATA [CACACA_site4869]	10.2 ± 0.37
ATATATATATATGTATGTACATATTTTTTTTAACAC [XGTACX_site8475]	9.93 ± 0.4
ATGAAGAAGTGTAAATGTACATTTTATGTAGAACAA [XGTACX_site6925]	8.93 ± 0.48
ATGTACTATAGGCACACACACTCACATATATATATA [CACACA_site5745]	9.96 ± 0.22

Sequence	gcPBM binding intensity (ln)
ATTTCCCCTTTTTATTGTACATTTTTATTTGTTACT [XGTACX_site4845]	9.14 ± 0.64
GTTTATATTAAACAAACACACACATATATATATATA [CACACA_site8749]	10.2 ± 0.26
TAACTTCAAAAATCTTGTACATAAATATATAAAACA [XGTACX_site8574]	8.53 ± 0.44
TATAATATATTTATATGTACTTATTTATTTATATAT [XGTACX_site6519]	8.39 ± 0.34
ATATATATATATATATGTACATATATTCGATTATTA [XGTACX_site557]	10.29 ± 0.049
ATATATATATATATATGTACACATATATATACTCAC [XGTACX_site8043]	10 ± 0.4
AACATAAAAAAAATATGTACATATATAATATATATA [XGTACX_site3764]	8.85 ± 0.23
TATTATTGTTGTTCATGTACACACTATAATAAAAGC [XGTACX_site8957]	8.64 ± 0.4
TTACACATACATATGTGGGAAAATATTGCTACATAT [CACACA_negctrl_site463]	8.57 ± 0.49
ATATAATTCAAATACAGTACATATACAATATATACA [XGTACX_site1191]	8.21 ± 0.3
TATATATATATATATATATATATTTTTATTATATAT [XGTACX_negctrl_site89]	10.2 ± 0.52
CATTATTATTAACATACACACGTGTTAAATACACCC [CACACA_site6118]	8.91 ± 0.6
TGAACTCACGAGCACACACACACATATATATATATA [CACACA_site8248]	10.2 ± 0.34
AGAATAAATAAATATTGTACATATAAAATATATATA [XGTACX_site896]	8.39 ± 0.35
TAGTACACACAAAATACATGCGGGGTTTAATATTTA [TGCATGCA_site576]	8.78 ± 0.45
AAAAAAAAAATTAAATGTACATATATAATATATATA [XGTACX_site7245]	8.62 ± 0.014
TTAATAAAAGCCCATGCACACCTTAGAAAGTTTTAT [CACACA_site8003]	8.43 ± 0.45
ATCAAAAGAAAACACACACACATACATATATATATA [CACACA_site3795]	9.81 ± 0.28
AAAAAAAAAAAAAACACACATACATACATACATATA [CACACA_site4121]	8.55 ± 0.16
ATATTTAAATATATTTATATATATAAAAAAAAATAT [GTGCAC_negctrl_site312]	8.56 ± 0.39
